Assay outcomes: PubChem, several laboratories
This is a sample that favours compounds with a hit; in the whole collection about 4.9% have one here.
NLRP3 yeast inh: NALP3 inhibition in yeast; Yeast reconstituted NLRP3/ASC/caspase-1, beta-gal luminescence, 24 h; inhibition, % at 10 µM; actives 0.39% (n = 330,000);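 active = inhibition of 50% or more; inactive = inhibition below 50%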
SKKanGAS inh: blocks kanamycin growth of S. pyogenes SKKanGAS strain; inhibition, % at 7.5 µM; AID 1662; BacTiter-Glo, 6 h; actives 1.3% (n = 300,000);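 active = mean replicate score, as percent of positive control median, at least 50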;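 also: strain carries kanamycin resistance gene driven by streptokinase promoter and grows in 40 µg/ml kanamycin; loss of luminescence reflects streptokinase promoter inhibition or plain growth inhibition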
tim23-1 inh: growth inhibitors of tim23-1 mutant yeast; AID 463212; inhibition, % at 20 µM; S. cerevisiae tim23-1 growth, BacTiter-Glo luminescence, 24 h; actives 1.3% (n = 330,000);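 active = growth inhibition of the mutant yeast at or above 50%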;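 also: temperature-sensitive mutant grown at 25 °C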
NALP1 inh: inhibitors of NALP1 inflammasome in yeast. inhibition, % at 10 µM. actives 0.61% (n = 280,000). S. cerevisiae NALP1/ASC/caspase-1 growth, X-gal OD620, 72 h. AID 2071; in the data active = inhibition mostly above about 24%, no sharp cut-off; inactive = mostly below about 32%
tim10-1 inh: tim10-1 yeast growth inhibition; S. cerevisiae tim10-1 ts strain growth, BacTiter-Glo, 24 h; inhibition, % at 20 µM; actives 2.2% (n = 330,000); AID 463190;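 active = inhibition of at least 40%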;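 also: mutant grown at 25 °C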
TIM10 inh: inhibits growth of TIM10 yeast strain; S. cerevisiae TIM10 strain growth, BacTiter-Glo luminescence, 24 h; inhibition, % at 10 µM; actives 1.4% (n = 330,000); AID 463195;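 active = inhibition of 40% or more at the single tested concentration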;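 also: wild-type TIM10 isogenic control strain grown at permissive 25 °C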
NALP3 confirm: confirmation of NALP3 inhibitors in yeast; shares compounds with NLRP3 yeast inh; yeast expressing human NALP3, luminescence; inhibition, % at 10 µM; actives 81% (n = 1,300); AID 435006; in the data active = inhibition above about 48%
Casp1 ASC ctr: active in yeast caspase-1-ASC counter-screen for NALP3 inhibitors; shares compounds with NLRP3 yeast inh; yeast expressing Caspase-1-ASC, luminescence counter screen; inhibition, % at 10 µM; actives 66% (n = 1,000)
NALP3 retest: confirmation retest of NALP3 inhibitors in yeast. actives 53% (n = 1,000). yeast expressing human NALP3, luminescence read-out. shares compounds with NLRP3 yeast inh. inhibition, % at 10 µM
Numbers stand for hits; - = inactive; . = not tested or not shown. Rule as the data show it, unless noted: active = inhibition above about 50%; inactive = the rest.

SMILES	NLRP3 yeast inh	SKKanGAS inh	tim23-1 inh	NALP1 inh	tim10-1 inh	TIM10 inh	others
COCCN1CCN(C(=O)C2CCC(=O)N(Cc3ccccc3OC)C2)CC1 (stereo unspecified)	-	-	-	-	-	-
O=C(/C=C/c1cccs1)N1CCc2ccccc21	52	-	-	-	-	-	NALP3 confirm=-
Cc1ccc(N2C(=O)N3[C@H](c4ccc(F)cc4)[C@@H]4C(=O)N(C5CCCCC5)C(=O)[C@@H]4[C@]3(Cc3ccccc3)C2=O)cc1	-	-	-	-	-	-
N=c1n(CCN2CCCCC2)c2ccccc2n1CC(O)c1cccc(Br)c1 (stereo unspecified)	-	-	-	-	-	-
COCCN(CC(=O)Nc1cccc(C)c1C)C(=O)c1cc2c(s1)CCC2	-	.	-	.	-	-
COc1cc(C2C(=O)c3ccccc3C2=O)ccc1O	66	-	-	-	-	-	NALP3 confirm=68;Casp1 ASC ctr=66;NALP3 retest=-
CN(C)c1oc(/C=C/c2ccccc2)nc1C#N	54	-	-	-	-	-	NALP3 confirm=-;Casp1 ASC ctr=57;NALP3 retest=50
Brc1ccc(-c2csc(NC3=NCCCCC3)n2)cc1	58	-	-	-	-	-	NALP3 confirm=55;Casp1 ASC ctr=-;NALP3 retest=-
O=C(Nc1cccnc1)c1cc(-c2ccccc2)on1	50	-	-	-	-	-	NALP3 confirm=-
C[C@H](CCC(=O)O)[C@H]1CC[C@H]2[C@@H]3CC[C@@H]4C[C@H](O)CC[C@]4(C)[C@H]3CC[C@]12C	72	.	-	.	-	-	NALP3 confirm=78;Casp1 ASC ctr=78;NALP3 retest=61
COc1ccc(C2=NNC(c3ccco3)=Nc3ccc(F)cc32)cc1	-	-	-	-	-	-
COc1ccc(C2C(=O)c3ccccc3C2=O)cc1OC	-	.	-	-	-	-
Cc1ccc(C(=O)CSc2ncnc3ccccc23)o1	54	.	-	-	-	-	NALP3 confirm=69;Casp1 ASC ctr=73;NALP3 retest=58
CCc1ccc(N=Nc2ccc(O)c3[nH]cnc23)cc1	51	.	-	.	-	-	NALP3 confirm=-;Casp1 ASC ctr=-;NALP3 retest=-
O=C(CC(=O)c1ccccc1O)c1cccc(F)c1	-	-	-	-	-	-
CCOc1ccc(N(CC(=O)NCc2ccccc2Cl)S(=O)(=O)c2c(C)noc2C)cc1	-	-	-	-	-	-
CC(C)CNc1nc(N)c([N+](=O)[O-])c(N2CCCCCC2)n1	-	-	-	-	-	-
O=C(COC(=O)CCC1CCCC1)Nc1ccccc1Sc1ccccc1	-	80	-	-	-	-
COc1cc(OC)c(/C=N/NC(=O)c2ccc(NC(C)=O)cc2)cc1Br	-	-	-	-	-	-
O=C(CN1CCN(C(=O)c2cncn2-c2ccccc2)CC1)Nc1ccccc1Cl	-	.	-	.	-	-
CC1(C)CC2CC(C)(CN2S(=O)(=O)c2cccc(C(=O)OCC(N)=O)c2)C1 (stereo unspecified)	-	-	-	.	-	-
Oc1ccc(N=Nc2nc(-c3ccccc3)c(-c3ccccc3)[nH]2)cc1	51	-	-	-	-	-	NALP3 confirm=62;Casp1 ASC ctr=75;NALP3 retest=-
C=CCNC(=O)CC(=O)N/N=C/c1ccc(C(=O)OC)cc1	-	-	-	-	-	-
N/C(=N\OC(=O)c1ccc(Cl)c([N+](=O)[O-])c1)c1ccccn1	-	-	-	-	-	-
CCCCN1C(=O)/C(=C/C=C2\SCCN2C)SC1=S	58	-	-	-	-	-	NALP3 confirm=-;Casp1 ASC ctr=64;NALP3 retest=65
SMILES	NLRP3 yeast inh	SKKanGAS inh	tim23-1 inh	NALP1 inh	tim10-1 inh	TIM10 inh	others
Cc1nn(-c2ccccc2)c(C)c1/C=N/NC(=O)c1cc(-c2cccs2)[nH]n1	-	-	-	-	-	-
Cc1nn(CCO)c2nc(-c3cccs3)cc(C(F)(F)F)c12	-	-	-	-	-	-
O=S(=O)(NC1CC2CCC1C2)c1ccc(Br)cc1 (stereo unspecified)	-	-	-	-	-	-
COc1ccc(C(=O)NN/C(C)=C/C(=O)C(F)(F)C(F)(F)C(F)(F)F)cc1	57	-	-	-	-	-	NALP3 confirm=45;Casp1 ASC ctr=-;NALP3 retest=-
CNC(=O)/C(C#N)=C/c1ccc(OCCOc2ccccc2)cc1	56	-	-	-	-	-	NALP3 confirm=73;Casp1 ASC ctr=58;NALP3 retest=-
C[C@]12CCC3C(CC[C@H]4CC(O)CC[C@]34C)C1CC/C2=N/NC(=O)c1ccncc1 (stereo partly specified)	56	-	-	-	-	-	NALP3 confirm=80;Casp1 ASC ctr=55;NALP3 retest=-
Cc1ccccc1NC(=O)C(=O)c1cn(C)c2ccccc12	-	-	-	-	-	-
c1cc(-c2cc3cc4c(cc3cn2)OCO4)cs1	57	.	-	.	-	-	NALP3 confirm=51;Casp1 ASC ctr=-;NALP3 retest=-
O=C(NCc1ccccc1)C(=O)Nc1nc(C23CC4CC(CC(C4)C2)C3)cs1	-	102	-	-	-	-
COc1ccc(C(NC(=O)c2c(F)c(F)c(F)c(F)c2F)c2ccccc2)cc1 (stereo unspecified)	63	-	-	-	-	-	NALP3 confirm=-
CNc1nc(C)nc(-n2nc(C)cc2C)n1	-	-	-	-	-	-
CC1CCN(S(=O)(=O)c2ccc3nc(N4CCN(c5ccccc5)CC4)ccc3c2)CC1	-	-	-	-	-	-
CN(C)C(=O)c1cc(C(=O)c2ccccc2Cl)c[nH]1	-	-	-	-	-	-
Clc1cccc(Nc2ncnc3c2cnn3-c2ccccc2)c1	53	64	-	.	-	-	NALP3 confirm=61;Casp1 ASC ctr=-;NALP3 retest=-
O=C(O)c1ccc(/C=C2/SC(=S)N(Cc3ccccc3)C2=O)cc1	.	-	.	-	.	.
Cc1ccc(NC(=O)C2CCCC2)cc1S(=O)(=O)N1CCOCC1	-	.	-	.	-	-
Cn1nnnc1SCC(=O)N1CCc2ccccc2C1	-	.	-	-	-	-
Cc1ccc(C(=O)c2coc3ccc(O)cc23)cc1	65	-	-	-	-	-	NALP3 confirm=66;Casp1 ASC ctr=-;NALP3 retest=-
O=C(CN1C(=O)NC2(CCCC2)C1=O)Nc1cc(C(F)(F)F)ccc1N1CCCCC1	-	-	-	.	-	-
COC(=O)[C@@]12CCCN1[C@H](c1ccc(-c3cccc(Cl)c3)c(OC)c1)[C@H]1C(=O)N(C)C(=O)[C@H]12	-	66	-	.	-	-
O=C(Cn1ccccc1=S)c1ccc(Cl)c(Cl)c1	-	-	-	.	-	-
O=C(N/N=C/c1c[nH]c2ccccc12)c1cc(-c2ccc3ccccc3c2)n[nH]1	-	95.0	-	-	-	-
CC(=NC1CCCC1)c1c(C)[nH]n(-c2nc3ccccc3s2)c1=O	-	-	-	-	-	-
O=C(NCCC1=CCCCC1)c1ccc(Cl)c(S(=O)(=O)Nc2ccccc2)c1	-	-	-	-	-	-
